We go through 1 sequence from publication PMC7862700, “An all-to-all approach to the identification of sequence-specific readers for epigenetic DNA modifications on cytosine”.

Common to all, as to assay: DAPPL (digital affinity profiling via proximity ligation, sequencing); 10 mM Tris-HCl pH 7.5, 50 mM NaCl, 1 mM DTT, 4% glycerol, room temperature, 30 min; GST-TFs on glutathione beads, 16-mer random dsDNA library, 0.1% formaldehyde crosslink after washing; high values mean tight binding
In one experiment the target is T1, FEV (Homo sapiens, UniProt Q99581 1-238).
T1 sequence: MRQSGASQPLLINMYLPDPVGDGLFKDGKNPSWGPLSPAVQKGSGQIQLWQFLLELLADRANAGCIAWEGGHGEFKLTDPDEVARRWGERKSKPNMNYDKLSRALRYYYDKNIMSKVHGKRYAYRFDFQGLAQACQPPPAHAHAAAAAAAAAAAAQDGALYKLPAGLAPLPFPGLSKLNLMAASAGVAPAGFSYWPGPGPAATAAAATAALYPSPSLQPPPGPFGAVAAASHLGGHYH
The note with it: protein: recombinant; tags: N-terminal GST; dsDNA, one strand shown. In short, it runs like this: (§1)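 Human transcription factors fused to GST were expressed in yeast, captured on glutathione beads, given DNA barcodes and pooled with a GST-only negative control. Pools were incubated with 200 nmole of a 16-mer random double-stranded DNA library in Tris/NaCl/DTT/glycerol buffer at room temperature for 30 min. They were then washed, crosslinked with 0.1% formaldehyde, proximity-ligated (BsaI/T4 ligase, 1 h, 37 °C), PCR-amplified and sequenced on an Illumina NextSeq500. Binding signal is each 6-mer's read frequency for a factor divided by its frequency for the GST control.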

The target in the next experiment is ETV5 (Homo sapiens, UniProt P41161 1-510). Particulars: protein: recombinant; tags: N-terminal GST; dsDNA, one strand shown. The method, boiled down:
as §1

A further experiment concerns the target HSF1 (Homo sapiens, UniProt Q00613 1-529). The note with it: protein: recombinant; tags: N-terminal GST; chain copies: 3; dsDNA, one strand shown. In short, it runs like this: as §1
For another experiment, the target named is T2, SPIC (Homo sapiens, UniProt Q8N5J4 1-248).
T2 sequence: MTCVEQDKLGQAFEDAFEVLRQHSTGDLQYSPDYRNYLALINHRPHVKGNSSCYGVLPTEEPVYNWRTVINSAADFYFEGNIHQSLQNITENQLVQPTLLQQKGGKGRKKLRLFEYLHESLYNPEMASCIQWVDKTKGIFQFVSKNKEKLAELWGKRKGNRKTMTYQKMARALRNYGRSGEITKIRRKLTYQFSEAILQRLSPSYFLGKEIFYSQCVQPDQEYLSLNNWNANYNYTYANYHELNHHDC
Particulars: protein: recombinant; tags: N-terminal GST; dsDNA, one strand shown. In short, it runs like this:
as §1

The next experiment addresses ELF4 (Homo sapiens, UniProt Q99607 1-663). The note with it: protein: recombinant; tags: N-terminal GST; dsDNA, one strand shown. The method, boiled down: as §1
A further experiment concerns the target T3, ELK4 (Homo sapiens, UniProt P28324-2 1-405).
T3 sequence: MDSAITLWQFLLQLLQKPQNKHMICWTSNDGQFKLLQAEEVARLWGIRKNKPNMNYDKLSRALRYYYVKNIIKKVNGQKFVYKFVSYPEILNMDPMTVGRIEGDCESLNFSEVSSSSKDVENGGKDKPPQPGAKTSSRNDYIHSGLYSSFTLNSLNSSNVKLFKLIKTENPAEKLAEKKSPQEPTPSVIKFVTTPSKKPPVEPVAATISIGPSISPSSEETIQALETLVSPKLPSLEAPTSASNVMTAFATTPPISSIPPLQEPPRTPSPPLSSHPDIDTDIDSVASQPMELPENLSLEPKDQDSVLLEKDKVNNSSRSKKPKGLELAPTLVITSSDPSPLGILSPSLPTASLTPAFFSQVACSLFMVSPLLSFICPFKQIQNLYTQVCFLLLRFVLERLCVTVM
Particulars: protein: recombinant; tags: N-terminal GST; dsDNA, one strand shown. The method, boiled down: as §1

The target in another experiment is T4, ETV2 (Homo sapiens, UniProt O00321 1-342).
T4 sequence: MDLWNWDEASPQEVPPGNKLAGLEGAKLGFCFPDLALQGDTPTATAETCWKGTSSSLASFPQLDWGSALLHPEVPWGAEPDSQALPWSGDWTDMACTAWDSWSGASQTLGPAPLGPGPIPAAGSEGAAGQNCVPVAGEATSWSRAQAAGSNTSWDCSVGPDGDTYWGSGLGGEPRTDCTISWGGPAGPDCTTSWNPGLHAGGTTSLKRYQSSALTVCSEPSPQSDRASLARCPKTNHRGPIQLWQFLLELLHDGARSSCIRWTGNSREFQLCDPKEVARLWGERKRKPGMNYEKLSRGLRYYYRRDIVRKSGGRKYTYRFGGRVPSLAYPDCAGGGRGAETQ
The note with it: protein: recombinant; tags: N-terminal GST; dsDNA, one strand shown. In short, it runs like this:
as §1

For a further experiment, the target named is T5, ELF3 (Homo sapiens, UniProt P78545 1-371).
T5 sequence: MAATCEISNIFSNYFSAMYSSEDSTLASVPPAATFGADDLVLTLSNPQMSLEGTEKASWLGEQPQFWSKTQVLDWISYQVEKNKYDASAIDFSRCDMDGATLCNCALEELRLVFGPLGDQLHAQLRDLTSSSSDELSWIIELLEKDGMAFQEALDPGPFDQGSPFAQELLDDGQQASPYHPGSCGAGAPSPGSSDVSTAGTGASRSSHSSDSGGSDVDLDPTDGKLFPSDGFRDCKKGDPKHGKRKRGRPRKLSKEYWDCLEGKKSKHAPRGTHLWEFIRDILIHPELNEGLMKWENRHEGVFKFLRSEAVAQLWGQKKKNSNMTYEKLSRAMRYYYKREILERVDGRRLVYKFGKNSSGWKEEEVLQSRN
Particulars: protein: recombinant; tags: N-terminal GST; dsDNA, one strand shown. The method, boiled down: as §1

The next experiment has as its target CRX (Homo sapiens, UniProt O43186 1-299). The note with it: protein: recombinant; tags: N-terminal GST; dsDNA, one strand shown. In short, it runs like this: as §1
The target of another experiment is ETV1 (Homo sapiens, UniProt P50549 1-477). The note with it: protein: recombinant; tags: N-terminal GST; dsDNA, one strand shown. The method, boiled down: as §1
ETV1, sequence (P50549 whole entry): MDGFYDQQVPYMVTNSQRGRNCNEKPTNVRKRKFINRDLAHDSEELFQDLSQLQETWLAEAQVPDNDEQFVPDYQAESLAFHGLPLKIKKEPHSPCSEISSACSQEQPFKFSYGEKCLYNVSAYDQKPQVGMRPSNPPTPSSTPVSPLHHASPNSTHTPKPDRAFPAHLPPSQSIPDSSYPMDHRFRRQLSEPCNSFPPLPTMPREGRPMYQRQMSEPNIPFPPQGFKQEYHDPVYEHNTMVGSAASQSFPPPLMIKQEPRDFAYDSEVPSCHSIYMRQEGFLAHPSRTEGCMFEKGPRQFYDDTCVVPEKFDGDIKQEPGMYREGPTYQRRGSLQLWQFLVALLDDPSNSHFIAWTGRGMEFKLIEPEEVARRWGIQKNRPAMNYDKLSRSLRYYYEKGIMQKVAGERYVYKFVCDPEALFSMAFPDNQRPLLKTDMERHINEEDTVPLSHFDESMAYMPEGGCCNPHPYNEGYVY
The next experiment addresses T6, ERF (Homo sapiens, UniProt P50548 1-548).
T6 sequence: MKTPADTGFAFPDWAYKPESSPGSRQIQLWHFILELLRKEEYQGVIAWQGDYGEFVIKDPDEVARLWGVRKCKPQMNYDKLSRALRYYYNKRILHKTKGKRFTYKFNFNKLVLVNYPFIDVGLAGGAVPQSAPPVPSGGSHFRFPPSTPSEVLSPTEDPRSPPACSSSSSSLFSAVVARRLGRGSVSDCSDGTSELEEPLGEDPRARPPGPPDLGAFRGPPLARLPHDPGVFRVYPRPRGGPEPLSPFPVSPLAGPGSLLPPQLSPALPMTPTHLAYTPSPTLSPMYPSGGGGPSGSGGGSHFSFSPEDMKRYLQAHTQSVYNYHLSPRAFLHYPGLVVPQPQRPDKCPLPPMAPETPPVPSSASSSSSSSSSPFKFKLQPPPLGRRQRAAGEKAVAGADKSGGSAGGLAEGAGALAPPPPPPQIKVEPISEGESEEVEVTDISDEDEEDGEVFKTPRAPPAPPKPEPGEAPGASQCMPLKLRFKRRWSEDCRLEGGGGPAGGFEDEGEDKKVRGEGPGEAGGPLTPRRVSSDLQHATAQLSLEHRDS
The note with it: protein: recombinant; tags: N-terminal GST; dsDNA, one strand shown. The method, boiled down: as §1

Another experiment concerns the target T7, ETV3L (Homo sapiens, UniProt Q6ZN32 1-361).
T7 sequence: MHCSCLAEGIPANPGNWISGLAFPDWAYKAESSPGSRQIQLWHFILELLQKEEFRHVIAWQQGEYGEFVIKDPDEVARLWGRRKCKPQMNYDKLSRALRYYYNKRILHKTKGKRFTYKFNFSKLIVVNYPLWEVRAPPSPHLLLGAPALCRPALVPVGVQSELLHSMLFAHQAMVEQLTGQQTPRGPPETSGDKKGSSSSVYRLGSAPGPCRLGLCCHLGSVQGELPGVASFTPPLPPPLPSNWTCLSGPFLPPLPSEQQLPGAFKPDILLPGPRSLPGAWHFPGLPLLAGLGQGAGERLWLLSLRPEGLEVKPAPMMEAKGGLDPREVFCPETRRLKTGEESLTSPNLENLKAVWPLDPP
Particulars: protein: recombinant; tags: N-terminal GST; dsDNA, one strand shown. The method, boiled down:
as §1

The target in a further experiment is T8, ETS2 (Homo sapiens, UniProt P15036 1-469).
T8 sequence: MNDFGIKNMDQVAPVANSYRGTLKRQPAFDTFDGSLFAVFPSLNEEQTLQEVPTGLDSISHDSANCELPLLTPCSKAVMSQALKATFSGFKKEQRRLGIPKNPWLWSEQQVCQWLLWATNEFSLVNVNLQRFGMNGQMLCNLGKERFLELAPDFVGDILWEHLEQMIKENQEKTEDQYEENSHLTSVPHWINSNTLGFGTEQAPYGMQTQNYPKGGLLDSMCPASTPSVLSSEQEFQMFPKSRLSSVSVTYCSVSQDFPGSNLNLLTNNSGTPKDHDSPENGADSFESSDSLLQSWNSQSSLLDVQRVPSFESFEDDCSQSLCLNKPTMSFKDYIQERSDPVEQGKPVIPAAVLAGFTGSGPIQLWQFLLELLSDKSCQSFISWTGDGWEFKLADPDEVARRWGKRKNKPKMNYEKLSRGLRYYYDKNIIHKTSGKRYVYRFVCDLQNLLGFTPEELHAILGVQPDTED
Particulars: protein: recombinant; tags: N-terminal GST; dsDNA, one strand shown. In short, it runs like this:
as §1

In a further experiment the target is T9, SPDEF (Homo sapiens, UniProt O95238 1-335).
T9 sequence: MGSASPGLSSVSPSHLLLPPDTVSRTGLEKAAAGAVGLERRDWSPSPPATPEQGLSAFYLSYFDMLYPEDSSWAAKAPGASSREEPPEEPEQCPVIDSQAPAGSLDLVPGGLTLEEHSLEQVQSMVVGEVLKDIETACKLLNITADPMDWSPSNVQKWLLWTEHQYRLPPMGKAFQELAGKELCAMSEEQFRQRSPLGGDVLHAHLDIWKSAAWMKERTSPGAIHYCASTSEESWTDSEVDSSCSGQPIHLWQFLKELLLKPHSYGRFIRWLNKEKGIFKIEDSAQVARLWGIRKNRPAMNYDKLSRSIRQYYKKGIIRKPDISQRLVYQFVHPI
Particulars: protein: recombinant; tags: N-terminal GST; dsDNA, one strand shown. In short, it runs like this:
as §1

For a further experiment, the target named is T10, ETV7 (Homo sapiens, UniProt Q9Y603 1-341).
T10 sequence: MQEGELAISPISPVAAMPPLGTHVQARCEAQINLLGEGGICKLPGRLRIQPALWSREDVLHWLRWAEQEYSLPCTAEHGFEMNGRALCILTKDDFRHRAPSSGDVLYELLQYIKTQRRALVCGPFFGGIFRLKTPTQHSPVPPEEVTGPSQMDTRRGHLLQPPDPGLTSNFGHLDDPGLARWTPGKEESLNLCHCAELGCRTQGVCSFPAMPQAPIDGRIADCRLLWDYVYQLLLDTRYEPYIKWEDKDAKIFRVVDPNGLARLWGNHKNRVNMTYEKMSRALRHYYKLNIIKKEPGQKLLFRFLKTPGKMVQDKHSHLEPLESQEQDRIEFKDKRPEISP
The note with it: protein: recombinant; tags: N-terminal GST; dsDNA, one strand shown. The method, boiled down:
as §1

In the next experiment the target is T11, ELF5 (Homo sapiens, UniProt Q9UKW6-2 1-255).
T11 sequence: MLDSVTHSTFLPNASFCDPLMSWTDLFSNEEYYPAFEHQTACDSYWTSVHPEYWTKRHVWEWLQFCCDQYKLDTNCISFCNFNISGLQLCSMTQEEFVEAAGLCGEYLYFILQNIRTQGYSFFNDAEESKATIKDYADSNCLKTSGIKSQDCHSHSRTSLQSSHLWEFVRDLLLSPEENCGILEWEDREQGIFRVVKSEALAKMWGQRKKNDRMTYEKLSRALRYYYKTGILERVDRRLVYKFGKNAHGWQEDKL
The note with it: protein: recombinant; tags: N-terminal GST; dsDNA, one strand shown. The method, boiled down:
as §1

The target in a further experiment is T12, ETV3 (Homo sapiens, UniProt P41162-2 1-143).
T12 sequence: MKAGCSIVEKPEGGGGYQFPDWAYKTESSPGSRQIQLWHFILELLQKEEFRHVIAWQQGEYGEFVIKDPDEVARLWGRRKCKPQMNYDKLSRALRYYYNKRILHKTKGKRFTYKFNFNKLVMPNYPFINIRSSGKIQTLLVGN
The note with it: protein: recombinant; tags: N-terminal GST; dsDNA, one strand shown. The method, boiled down:
as §1

Another experiment concerns the target ETV6 (Homo sapiens, UniProt P41212 1-452). Particulars: protein: recombinant; tags: N-terminal GST; dsDNA, one strand shown. In short, it runs like this:
as §1

ELF4, sequence (Q99607 whole entry): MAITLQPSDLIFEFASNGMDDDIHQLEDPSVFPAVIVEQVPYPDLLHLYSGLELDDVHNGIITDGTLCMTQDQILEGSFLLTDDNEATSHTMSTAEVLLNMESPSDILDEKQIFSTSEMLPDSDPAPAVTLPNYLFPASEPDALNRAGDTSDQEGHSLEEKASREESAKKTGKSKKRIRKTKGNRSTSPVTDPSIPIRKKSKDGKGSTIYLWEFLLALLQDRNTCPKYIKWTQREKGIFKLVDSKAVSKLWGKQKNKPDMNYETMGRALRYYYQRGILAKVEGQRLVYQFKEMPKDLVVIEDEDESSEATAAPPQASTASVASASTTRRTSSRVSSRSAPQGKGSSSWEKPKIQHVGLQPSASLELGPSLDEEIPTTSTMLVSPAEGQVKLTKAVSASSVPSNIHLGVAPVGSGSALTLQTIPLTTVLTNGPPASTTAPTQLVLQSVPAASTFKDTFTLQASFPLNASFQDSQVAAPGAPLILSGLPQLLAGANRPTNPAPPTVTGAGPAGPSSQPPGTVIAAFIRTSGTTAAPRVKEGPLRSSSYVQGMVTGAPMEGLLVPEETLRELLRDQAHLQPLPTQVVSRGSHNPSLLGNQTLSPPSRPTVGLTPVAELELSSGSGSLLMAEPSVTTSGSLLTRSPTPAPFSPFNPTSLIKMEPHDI
HSF1, sequence (Q00613 whole entry): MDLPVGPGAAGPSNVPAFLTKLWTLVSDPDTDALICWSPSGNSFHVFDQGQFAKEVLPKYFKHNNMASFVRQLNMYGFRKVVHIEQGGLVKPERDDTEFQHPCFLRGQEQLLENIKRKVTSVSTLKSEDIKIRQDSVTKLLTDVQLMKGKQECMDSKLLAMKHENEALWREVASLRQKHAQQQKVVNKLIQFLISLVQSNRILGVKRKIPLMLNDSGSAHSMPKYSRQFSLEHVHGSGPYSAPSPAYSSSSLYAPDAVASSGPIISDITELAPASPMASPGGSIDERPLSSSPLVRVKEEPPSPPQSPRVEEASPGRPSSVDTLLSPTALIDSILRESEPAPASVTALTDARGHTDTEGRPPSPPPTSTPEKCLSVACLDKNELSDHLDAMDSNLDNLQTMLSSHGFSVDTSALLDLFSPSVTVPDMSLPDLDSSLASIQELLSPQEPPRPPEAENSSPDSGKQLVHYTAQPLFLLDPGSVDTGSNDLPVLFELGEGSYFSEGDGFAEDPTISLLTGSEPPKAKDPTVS
CRX, sequence (O43186 whole entry): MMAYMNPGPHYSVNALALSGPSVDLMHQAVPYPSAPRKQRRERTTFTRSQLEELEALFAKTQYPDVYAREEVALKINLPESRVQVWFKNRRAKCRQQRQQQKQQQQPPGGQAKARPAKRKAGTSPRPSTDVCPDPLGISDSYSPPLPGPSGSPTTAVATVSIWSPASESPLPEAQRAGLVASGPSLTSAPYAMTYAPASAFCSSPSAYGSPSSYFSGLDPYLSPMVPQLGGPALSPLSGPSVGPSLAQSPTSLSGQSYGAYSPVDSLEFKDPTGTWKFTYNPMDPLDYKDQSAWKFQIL
ETV5, sequence (P41161 whole entry): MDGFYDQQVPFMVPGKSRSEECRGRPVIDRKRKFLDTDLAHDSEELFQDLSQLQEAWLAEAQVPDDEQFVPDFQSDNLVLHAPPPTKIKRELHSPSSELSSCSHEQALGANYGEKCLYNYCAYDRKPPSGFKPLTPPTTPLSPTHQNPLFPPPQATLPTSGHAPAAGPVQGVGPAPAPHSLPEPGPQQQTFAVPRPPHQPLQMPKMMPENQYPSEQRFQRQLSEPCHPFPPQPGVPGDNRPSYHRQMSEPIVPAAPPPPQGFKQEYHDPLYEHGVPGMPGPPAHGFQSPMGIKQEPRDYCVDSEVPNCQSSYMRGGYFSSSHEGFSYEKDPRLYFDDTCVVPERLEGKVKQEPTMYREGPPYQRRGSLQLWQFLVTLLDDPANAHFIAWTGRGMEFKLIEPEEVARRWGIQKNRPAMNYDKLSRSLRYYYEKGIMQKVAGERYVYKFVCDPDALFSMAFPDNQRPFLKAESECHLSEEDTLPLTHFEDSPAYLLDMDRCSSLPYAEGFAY
ETV6, sequence (P41212 whole entry): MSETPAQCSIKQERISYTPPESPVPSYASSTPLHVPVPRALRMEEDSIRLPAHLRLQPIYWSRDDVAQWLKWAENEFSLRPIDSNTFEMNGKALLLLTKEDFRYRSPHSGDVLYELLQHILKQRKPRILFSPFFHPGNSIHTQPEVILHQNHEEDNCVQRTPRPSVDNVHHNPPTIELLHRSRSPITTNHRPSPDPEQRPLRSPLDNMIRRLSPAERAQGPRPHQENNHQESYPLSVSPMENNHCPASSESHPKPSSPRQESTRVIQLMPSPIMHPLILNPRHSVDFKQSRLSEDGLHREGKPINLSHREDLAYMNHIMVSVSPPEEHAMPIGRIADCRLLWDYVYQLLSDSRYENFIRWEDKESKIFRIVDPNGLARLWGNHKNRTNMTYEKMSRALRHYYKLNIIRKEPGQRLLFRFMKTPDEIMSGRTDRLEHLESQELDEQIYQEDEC

Consider ATGTTT, for which the binding signal in the experiment with FEV was 1.36 fold enrichment (6-mer frequency, TF over GST control); with ETV5 it was 1.4 fold enrichment (6-mer frequency, TF over GST control); with HSF1, 1.32 fold enrichment (6-mer frequency, TF over GST control); with SPIC, 1.27 fold enrichment (6-mer frequency, TF over GST control); in the experiment with ELF4, 1.3 fold enrichment (6-mer frequency, TF over GST control); with ELK4, 1.37 fold enrichment (6-mer frequency, TF over GST control). In addition, the binding signal with ETV2 was 1.41 fold enrichment (6-mer frequency, TF over GST control); in the experiment with ELF3, 1.34 fold enrichment (6-mer frequency, TF over GST control); in the experiment with CRX it was 1.26 fold enrichment (6-mer frequency, TF over GST control); in the experiment with ETV1 it was 1.26 fold enrichment (6-mer frequency, TF over GST control); with ERF, 1.46 fold enrichment (6-mer frequency, TF over GST control); in the experiment with ETV3L it was 1.48 fold enrichment (6-mer frequency, TF over GST control). The binding signal was 1.29 fold enrichment (6-mer frequency, TF over GST control) with ETS2; 1.37 fold enrichment (6-mer frequency, TF over GST control) in the experiment with SPDEF; 1.46 fold enrichment (6-mer frequency, TF over GST control) in the experiment with ETV7; 1.47 fold enrichment (6-mer frequency, TF over GST control) with ELF5; 1.47 fold enrichment (6-mer frequency, TF over GST control) with ETV3; 1.47 fold enrichment (6-mer frequency, TF over GST control) with ETV6.
